# Pf Dd2 inh: qHTS Primary assay for Inhibitors of Plasmodium falciparum Dd2 growth in vitro | P. falciparum Dd2 growth, SYBR Green, 72 h | Potency, µM (titrated, usually from 28.9 µM), most hits filed as inhibitors | hit rate 4.3% among 120,000 | AID 1347417, 2020; active means well fitted inhibition curve with a large enough effect; further: nearly all actives have a fitted effect of over 65% in size
#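 Infected erythrocytes (Dd2, 0.3% parasitemia, 2.5% hematocrit final) are added to compound in RPMI-1640/Albumax II medium, grown 72 h at 37C in low oxygen, then lysed with saponin/Triton-X containing SYBR Green and read by fluorescence.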
# Hits are given with their value; i = inactive; [ ] = dose if it differs, or a comment. The sample as a whole holds a higher share of hits than the screen did.
SMILES,Pf Dd2 inh
Cc1ccc(Cl)cc1NC(=O)c1cnc(-c2ccccc2)nc1-c1ccncc1,i
O=S(=O)(N[C@H]1[C@H](O)[C@H](O)C[C@@H]1c1ccccc1)c1ccc(C(F)(F)F)cc1,i
COc1ccc(C(CN)N2CCCC2)cc1 (stereo not given),i
Cc1noc(C)c1S(=O)(=O)N1CCC(N2CCOC2=O)CC1,i
CCOC(=O)c1cc(-c2ccc(OC)cc2)n(CCC(=O)NCCc2ccccc2)c1C,i
O=C(c1cc(COc2c(F)cccc2F)on1)N1CCCCC1CCc1ccccc1 (stereo not given),i
O=C(Nc1nnc(S(=O)(=O)N2CCCCC2)s1)c1ccc(Cl)cc1,i
O=c1c2c(CO)c(-c3ccccc3)nn2ccn1Cc1cccc(F)c1,i
CN1CCN(C(=O)CC[C@H]2CNC(=O)[C@@H]3[C@@H](CCN3CC(C)(C)C)N2C)CC1,i
CC1CCc2onc(C(=O)Nc3ccc(Cl)cc3)c2C1 (stereo not given),i
CCOC(=O)c1c(NC(=O)COc2ccc(CC)cc2)sc2c1CCCC2,i
CN1CCN(Cc2c(O)ccc3cc(-c4ccccc4)c(=O)oc23)CC1,10µM
COc1cccc(CN2Cc3nc(Oc4ccccc4)ccc3OCC2=O)c1,i
CCc1ccc(-n2c(N3CCN(c4ccc(F)cc4)CC3)nc3ccccc3c2=O)cc1,5.6µM
CC(NC(=O)c1ccc2c(c1)CC(=O)N2C)c1ccccc1 (stereo not given),i
O=C(c1cccnc1)N1CCCC2(C1)C(=NC1CCCC1)NC(=O)N2c1cc(F)cc(F)c1 (stereo not given),i
F[C@@H]1CN(Cc2nccs2)C[C@@H]1OCc1nc2ccccc2[nH]1,i
O=C(CS(=O)(=O)c1cccc2nsnc12)N1CCN(c2ccccc2)CC1,i
CCc1cc(=O)[nH]c(SCc2nc(-c3ccccc3C)no2)n1,i
COc1ccccc1CN1CCC2(CC1)OC(=O)N(Cc1ccccc1F)C2(C)c1ccccc1 (stereo not given),3.98µM
Fc1ccccc1OCc1nc(C2CCCNC2)no1 (stereo not given),i
COc1ccc(C2=NOC3(CCCN(Cc4ccccn4)C3)C2)cc1 (stereo not given),i
O=C(Cn1ncc2ccccc2c1=O)NCCc1nc(-c2ccccn2)no1,i
Cc1ccc(NC(=O)Cn2cc(C(=O)c3ccccc3)c3ccccc32)c(C)c1,i
COCCC(=O)N1CCCn2cc(-c3cccc(C#N)c3)nc21,i
SMILES,Pf Dd2 inh
COCC(=O)N1CCCC(C(=O)N2CCC(OCc3ccccc3)CC2)C1 (stereo not given),i
Cn1nnnc1SCCCNCc1cc(Br)ccc1OCc1ccccc1,11µM
Cc1ccc(NCc2cccn2-c2nnc(N3CCC(C(=O)NC(C)C)CC3)s2)cc1,i
CN(C)C[C@@H]1CN(S(C)(=O)=O)C[C@H]1NC(=O)c1nccn1C,i
Cn1nccc1C(=O)N1CC(COc2ccccc2)C2(C1)CN(c1ccccc1)C2 (stereo not given),i
Cc1ccccc1Nc1c(-c2cccc(Cl)c2)nc2ncccn12,i
C[S+](=O)([O-])c1ccc(-c2nc(C(=O)NCCc3ccc(Cl)cc3)n3ccncc23)cc1,8.91µM
CCCN1CCC2(CCN(C(=O)Nc3ccc(Cl)cc3)CC2)Oc2ccccc21,i
CCOc1ccc(NC(=O)c2cc(S(=O)(=O)NC3CCCCCC3)ccc2F)cc1,3.98µM
N#Cc1cccc(NC(=O)O[C@@H]2CO[C@H]3[C@@H]2OC[C@@H]3Nc2nccc(-c3cccc(F)c3)n2)c1,i
O=C(NCC1CN(C(=O)CCc2ccccc2)CC12CN(c1ccccc1)C2)c1ccccc1 (stereo not given),i
Cc1ccccc1-c1nccn2c(C3CN(C(=O)c4cc5ccccc5[nH]4)C3)ncc12,11µM
Cc1ccc(-c2nnc(C3CN(C(=O)c4cccc(C)c4)CC34CCOCC4)o2)cc1 (stereo not given),i
CNC(=O)[C@@H]1CN(C(=O)c2cc(C)cc(C)c2)C[C@H]1CO,i
CCOc1ccc2c(n1)CCN(C(=O)Cc1ccc(F)cc1)C2,i
c1ccc(-c2ccc3ncc(Nc4cnccn4)n3n2)cc1,i
O=C(CC1CCCCC1)Nc1cccc(-c2nnc3n2CCCC3)c1,i
CCOC(=O)N1CCC2(CC1)OC(=O)C(C)=C2C(=O)NCc1cccc(OC)c1,i
COC[C@H]1CCCN1Cc1cn(Cc2ccccc2)nc1-c1cc2ccccc2o1,7.9µM
COC[C@@H]1CN(C(=O)C2(c3ccc(OC)cc3)CC2)C[C@H]1C(N)=O,i
CN1c2cc(C(=O)NC3CCCCCC3)ccc2C(=O)N2CCCCC21 (stereo not given),i
O=C1N(Cc2ccc(F)cc2)CCCC12CCN(c1nc3ccccc3o1)C2 (stereo not given),i
Cc1cccc(CN2CCCC(COc3ccccc3C(=O)N3CCOCC3)C2)c1 (stereo not given),i
O=C(CCC1N=C2c3ccccc3N=C(SCC(=O)Nc3ccccc3F)N2C1=O)NCc1cccs1 (stereo not given),i
Cc1noc(C)c1S(=O)(=O)N1CC(N(CC(C)C)C2CCOCC2)C1,i
SMILES,Pf Dd2 inh
Fc1ccc(Cc2cn3cc(-c4ccccc4)nc3s2)cc1,i
CCCn1c(C)cnc1CC1CCCN(C(=O)CCOC)C1 (stereo not given),i
Cc1ccc(CNC(=O)CCCCCn2c(=O)[nH]c3ccccc3c2=O)cc1,i
Cc1cccc(N(C)C(=O)CCS(=O)(=O)c2ccc3c(c2)n(C)c(=O)c(=O)n3C)c1,i
O=C1C2=C(Nc3ccccc3SC2c2ccc(C(F)(F)F)cc2)c2ccccc21 (stereo not given),4.5µM
CCC(=O)N1CCc2cc(Br)cc(S(=O)(=O)CCC(=O)Nc3ccc(Cl)cc3)c21,5µM
CC(=O)c1c(C)nn(CC(=O)N2CCn3nc(Cc4ccccc4)cc3C2)c1C,i
CN1CCc2c([nH]c3ccccc23)C12CCN(C(=O)c1ccnn1C)CC2,i
CCc1ccccc1Nc1nn2c(=O)c3ccc(C(=O)NCc4ccccc4Cl)cc3nc2s1,11µM
COc1ccc(Cl)cc1NC(=O)Nc1c[nH]c(=O)[nH]c1=O,i
CCOc1ccc(CN(CCOC)C(=O)C2CCCN(C(N)=O)C2)cc1 (stereo not given),i
CCN(CC)c1ccc(C(=O)NCc2nnc3ccc(-c4ccc(C)cc4)nn23)cc1,i
COc1ncc(CN2CCc3c(n(Cc4cccnc4)n(-c4ccccc4)c3=O)C2)cn1,i
Cc1noc(C)c1S(=O)(=O)N1CCC2(CC1)NCCc1c2[nH]c2ccccc12,5µM
CCOc1ccc(Nc2nc(C)c(NC(=O)c3cccc(OC)c3)c(Nc3ccc(OCC)cc3)n2)cc1,i
COCCN1C(=O)[C@H]2CN(Cc3cc(Br)ccc3F)C[C@H]2C1=O,i
Cc1ccccc1NC(=O)Cn1c(=O)n(-c2ccc(CC(=O)NCC3CCCO3)cc2)c(=O)c2ccccc21 (stereo not given),i
COc1ccc(-c2cc(C(=O)Oc3ccccc3)c3cc(C)ccc3n2)cc1,4.5µM

# Screening data: PubChem BioAssay, National Center for Advancing Translational Sciences (NCATS)
